Laboratory results from PubChem BioAssay (EPA / NIEHS).
Calls of active or inactive are those of the source. The calls were made as follows: active = hit-call score of the fitted dose curve at least 0.9, where 1 is the maximum; inactive = score below 0.9.

Experiments:
[1] = ATG_E_Box_CIS: Attagene CIS-FACTORIAL HepG2 Assay for human Enhancer Box (E-box) (AID 2282936); details: HepG2 E-box cis-reporter transcription, actives raise or lower the signal
How it was run: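 In this cell-based setup, HepG2 cells bearing transfected promoter-driven reporter units were exposed to chemicals for 24 h; reporter transcripts were amplified, 6-FAM-labelled, cut with HpaI and sized by capillary electrophoresis.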

[2] = ATG_M_61_CIS: Attagene CIS-FACTORIAL HepG2 Assay for M61 Transcription Factor (Internal Marker) (AID 2282937); details: HepG2 Attagene CIS-FACTORIAL M61 internal marker reporter; actives raise or lower the signal
How it was run: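 Cells were transfected with reporter units under cis-regulatory promoters, treated with chemicals for 24 h, then lysed for RNA. Reporter transcripts were quantified by RT-PCR and capillary electrophoresis, and activity was fitted bidirectionally against DMSO.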

[3] = ATG_EGR_CIS: Attagene CIS-FACTORIAL HepG2 Assay for human Early Growth Response 1 (EGR1) (AID 2282938); details: HepG2 Attagene CIS-FACTORIAL EGR reporter mRNA; actives raise or lower the signal
How it was run: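 Endogenous TF activity in HepG2 liver cells was gauged through cis-promoter reporter constructs transiently transfected. After 24 h dosing, reporter mRNA was quantified by RT-PCR and capillary electrophoresis, and curves fitted in both directions versus DMSO.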

[4] = ATG_M_19_CIS: Attagene CIS-FACTORIAL HepG2 Assay for M19 Transcription Factor (Internal Marker) (AID 2282939); details: HepG2 Attagene CIS-FACTORIAL M19 internal marker reporter; actives raise or lower the signal
How it was run: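 HepG2, MRTU transient transfection, 24 h dosing. Total RNA → RT-PCR → 6-FAM primer extension → HpaI digest → CE fluorescence. Bidirectional curve fit, DMSO negative control.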

[5] = ATG_ERE_CIS: Attagene CIS-FACTORIAL HepG2 Assay for Estrogen Response Element (ERE) (AID 2282940); details: HepG2 ERE cis-reporter, Attagene RNA transcript; actives raise or lower the signal
How it was run: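 After a 24 h chemical treatment, RNA from reporter-transfected HepG2 cells is reverse-transcribed, PCR-amplified and fluorescently labelled. Fragments separated by capillary electrophoresis give reporter signal; DMSO serves as negative control.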

[6] = ATG_Ets_CIS: Attagene CIS-FACTORIAL HepG2 Assay for human Erythroblast Transformation Specific (ETS) (AID 2282941); details: HepG2 ETS cis-reporter transcription, actives raise or lower the signal
How it was run: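 Endogenous transcription factor activity read as reporter mRNA via RT-PCR and capillary electrophoresis, with gain or loss fitted bidirectionally against DMSO. Human HepG2 liver cells, transiently transfected CIS reporter constructs, 24 h exposure.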

[7] = biological target: Hepatocyte nuclear factor 3-beta (Homo sapiens) (UniProt Q9Y261); test: ATG_FoxA2_CIS: Attagene CIS-FACTORIAL HepG2 Assay for human Forkhead box A2 (FOXA2) (AID 2282942); details: HepG2 cis-reporter transcription factor activity, 24 h; actives raise or lower the signal
How it was run: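 Endogenous transcription factor activity was read in HepG2 cells carrying transiently transfected cis-promoter reporter units. After 24 h dosing, reporter mRNA was quantified by RT-PCR and capillary electrophoresis, and values fitted bidirectionally versus DMSO.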

[8] = ATG_FoxO_CIS: Attagene CIS-FACTORIAL HepG2 Assay for human Forkhead box O (FoxO) (AID 2282943); details: HepG2 Attagene cis-reporter, FoxO element, mRNA; actives raise or lower the signal
How it was run: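 Read-out: fluorescence of 6-FAM-labelled reporter cDNA fragments resolved by capillary electrophoresis. Transiently transfected HepG2 cells were dosed for 24 h; activity fitted in both directions relative to DMSO controls.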

[9] = ATG_GATA_CIS: Attagene CIS-FACTORIAL HepG2 Assay for human GATA Binding Protein (AID 2282944); details: HepG2 GATA cis-element reporter, Attagene multiplex mRNA; actives raise or lower the signal
How it was run: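 Cells: HepG2, transiently transfected with cis-regulated reporter transcription units. Exposure: 24 h. Detection: RT-PCR plus capillary electrophoresis of FAM-labeled fragments. Analysis: bidirectional, DMSO as baseline.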

Measured: AC50

Chain of Hepatocyte nuclear factor 3-beta (Homo sapiens) (Q9Y261 whole entry, looked up): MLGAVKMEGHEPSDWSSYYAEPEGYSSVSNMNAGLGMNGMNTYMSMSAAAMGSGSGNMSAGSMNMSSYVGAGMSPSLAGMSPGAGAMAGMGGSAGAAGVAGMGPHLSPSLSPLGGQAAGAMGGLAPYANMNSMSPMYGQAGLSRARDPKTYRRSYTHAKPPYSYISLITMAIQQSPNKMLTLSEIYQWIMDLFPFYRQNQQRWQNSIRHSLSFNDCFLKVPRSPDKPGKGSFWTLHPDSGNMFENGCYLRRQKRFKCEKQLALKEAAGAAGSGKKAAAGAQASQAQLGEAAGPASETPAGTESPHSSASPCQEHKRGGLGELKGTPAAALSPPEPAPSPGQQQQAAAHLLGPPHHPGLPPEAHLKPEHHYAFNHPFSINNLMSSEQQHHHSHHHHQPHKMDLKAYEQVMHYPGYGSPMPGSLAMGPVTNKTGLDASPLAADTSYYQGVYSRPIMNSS

CCCCCCS
inactive: all assays above

FC(F)(F)C(F)(F)C(F)(F)N(C(F)(F)C(F)(F)C(F)(F)F)C(F)(F)C(F)(F)C(F)(F)F
inactive: all assays above

C=CC/C=C/C/C=C/C/C=C/C
inactive: all assays above

O=C(O)C(F)(F)C(F)(F)C(F)(F)C(F)(F)F
inactive: all assays above

OCC(F)(F)C(F)(F)C(F)(F)C(F)(F)C(F)(F)C(F)(F)F
active: [1] 150 µM | [3] 248 µM | [6] 236 µM
inactive: all other assays above

CO[Si](OC)(c1ccccc1)c1ccccc1
active: [5] 72.8 µM
inactive: all other assays above

FC(F)(F)C(F)(F)C(F)(F)C(F)(F)C(F)(F)C(F)(F)CCS
active: [5] 26.4 µM
inactive: all other assays above

CCN(Cc1cccc(S(=O)(=O)O)c1)c1ccc(C(=C2C=CC(=[N+](CC)Cc3cccc(S(=O)(=O)O)c3)C=C2)c2ccc(O)cc2S(=O)(=O)[O-])cc1
active: [5] 16.8 µM
inactive: all other assays above

O=C(O)C(F)(OC(F)(F)C(F)(OC(F)(F)C(F)(OC(F)(F)C(F)(F)C(F)(F)F)C(F)(F)F)C(F)(F)F)C(F)(F)F (stereo not given)
inactive: all assays above

COC(OC(C)=O)c1ccccc1 (stereo not given)
inactive: all assays above
